Among the test systems are NCI-H23 lung; NCI-H226 lung; NCI-H322M lung; HOP-62 NSCLC; NCI-H460 lung; HOP-92 NSCLC; NCI-H522 lung; A549/ATCC NSCLC; 786-0 renal; COLO 205 colon.
What all share (assay): NCI-60 one-dose screen, 48 h (100 = growth as untreated, 0 = no growth, -100 = all killed)
Settings in all cases: 10 µM unless noted

Consider 13 molecules from PubChem BioAssay (NCI).

Structures are written as SMILES. About 83,000 compounds went through this panel and 20% of them were active in at least one assay; those are over-represented in the sample as a whole.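 Plates (96-well) were seeded with cells, treated with compound at one concentration, and incubated for 48 hours before percent growth was determined.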 Unmarked numbers belong to inactive results. Activity calls are given as the source filed them. How the source made its calls: active means growth percent below 10; inactive means the rest.

In the case of `COc1cc(-c2nc(N)n(CC(=O)Nc3ccc(/C(C)=N\O)cc3)n2)cc(OC)c1OC`, the growth in the experiment with NCI-H23 lung is 95.8%; with NCI-H226 lung, 94.8%; in the experiment on NCI-H322M lung, 94.2%; with HOP-62 NSCLC, 94.5%; in the experiment with NCI-H460 lung, 106%; with HOP-92 NSCLC, 88.2%. Also, the growth in the experiment on NCI-H522 lung was 60.8%; in the experiment with A549/ATCC NSCLC it was 74.2%; with 786-0 renal it was 104%; with COLO 205 colon, 104%.

For the molecule `C[C@]12CC[C@@H]3c4ccc(O)c(N)c4CC[C@H]3[C@@H]1CC[C@@H]2O`, the growth with NCI-H23 lung was 101%; in the experiment on NCI-H226 lung, 112%; in the experiment on NCI-H322M lung, 114%; with HOP-62 NSCLC, 143%; in the experiment with NCI-H460 lung, 102%; with HOP-92 NSCLC, 140%. The growth in the experiment with NCI-H522 lung was 82.6%; with A549/ATCC NSCLC it was 99.9%; with 786-0 renal it was 118%; with COLO 205 colon, 123%.

In the case of `CCCCNC(=O)Oc1ccc(/C(=C(/CC)Cc2ccccc2)c2ccc(OCCCN(C)C)cc2)cc1`, the growth was 91.7% in the experiment on NCI-H23 lung; 92.9% in the experiment with NCI-H226 lung; 83.1% in the experiment with NCI-H322M lung; 96.1% with HOP-62 NSCLC; 63.7% with NCI-H460 lung; 43.8% with HOP-92 NSCLC. Further, the growth in the experiment on NCI-H522 lung was 88.1%; in the experiment on A549/ATCC NSCLC, 69.5%; in the experiment with 786-0 renal it was 71.2%; with COLO 205 colon, 20.5%.

`Cc1ccc2oc(=O)cc(C3C(C#N)=C(N)Oc4c3ccc3ccccc43)c2c1` (stereo not given): the growth is 89.8% in the experiment on NCI-H23 lung; 87.1% in the experiment with NCI-H226 lung; 89.2% with NCI-H322M lung; 63.7% in the experiment with HOP-62 NSCLC; 84.1% with NCI-H460 lung; 87.3% with HOP-92 NSCLC. Also, the growth is 48.6% with NCI-H522 lung, 71.1% in the experiment on A549/ATCC NSCLC, 81.3% in the experiment with 786-0 renal and 70.3% with COLO 205 colon.

Take `COc1ccc(C(=O)NC(=O)Nc2ccc3c(c2)NC(=O)/C3=C\c2[nH]c(C)c(C(=O)O)c2C)cc1`: the growth was 18.1% with NCI-H23 lung; 83.9% with NCI-H226 lung; 94.2% in the experiment with NCI-H322M lung; 96.2% in the experiment with HOP-62 NSCLC; 100% with NCI-H460 lung; -1.09% (active) with HOP-92 NSCLC. The growth was 7.54% (active) in the experiment on NCI-H522 lung, 98% in the experiment on A549/ATCC NSCLC, 16.8% with 786-0 renal and 88.1% in the experiment with COLO 205 colon.

Turning to `O=C(NNC(=O)c1ccc([N+](=O)[O-])cc1)c1ccc([N+](=O)[O-])cc1`, the growth with NCI-H23 lung is 94.8%; in the experiment with NCI-H226 lung, 99.3%; in the experiment with NCI-H322M lung, 120%; in the experiment with HOP-62 NSCLC it was 90.8%; in the experiment with NCI-H460 lung, 105%; in the experiment on HOP-92 NSCLC, 106%. For the same molecule, the growth in the experiment on NCI-H522 lung was 84%; in the experiment on A549/ATCC NSCLC it was 99.3%; in the experiment on 786-0 renal it was 95%; in the experiment on COLO 205 colon it was 115%.

For `O=C(NC(=S)Nc1ccc(Cl)cc1)c1ccccc1`, the growth in the experiment with NCI-H23 lung was 98.4%; with NCI-H226 lung, 108%; in the experiment with NCI-H322M lung it was 107%; in the experiment on HOP-62 NSCLC, 96.6%; in the experiment with NCI-H460 lung, 105%; in the experiment on HOP-92 NSCLC it was 85.8%. Also, the growth in the experiment on NCI-H522 lung is 53%; in the experiment on A549/ATCC NSCLC it was 85.1%; in the experiment on 786-0 renal, 90.9%; in the experiment with COLO 205 colon it was 132%.

Turning to `S=c1[nH]nc(Cn2c3ccccc3c3ccncc32)o1`, the growth with NCI-H23 lung was 107%; in the experiment with NCI-H226 lung, 107%; with NCI-H322M lung it was 106%; in the experiment on HOP-62 NSCLC, 95.1%; in the experiment on NCI-H460 lung, 100%; with HOP-92 NSCLC it was 109%. The growth in the experiment on NCI-H522 lung is 91.3%; in the experiment with A549/ATCC NSCLC it was 90.7%; in the experiment on 786-0 renal, 99.2%; in the experiment on COLO 205 colon, 104%.

Regarding `Nc1nc(Cl)cc(NCCCCNc2cc(Cl)nc(N)n2)n1`, the growth with NCI-H23 lung is 102%; in the experiment on NCI-H226 lung, 109%; in the experiment on NCI-H322M lung, 87.1%; in the experiment on HOP-62 NSCLC, 107%; in the experiment on NCI-H460 lung it was 121%; in the experiment with HOP-92 NSCLC, 74.3%. Also, the growth is 83.8% in the experiment with NCI-H522 lung, 108% with A549/ATCC NSCLC, 108% in the experiment with 786-0 renal and 105% in the experiment on COLO 205 colon.

In the case of `N#CC(C#N)=C(C#N)c1c[nH]c2ccccc12`, the growth in the experiment on NCI-H23 lung was 87.4%; in the experiment with NCI-H226 lung it was 78.4%; in the experiment on NCI-H322M lung it was 110%; with HOP-62 NSCLC, 81.2%; in the experiment on NCI-H460 lung, 92.8%; in the experiment with HOP-92 NSCLC, 41.2%. Further, the growth with NCI-H522 lung was 57.4%; in the experiment with A549/ATCC NSCLC, 80.4%; with 786-0 renal, 82.4%; with COLO 205 colon it was 73.8%.

Consider `CC1OC(n2c3ccccc3c3c4c(c5c6ccccc6[nH]c5c32)C(=O)N(CCN[C@@H]2CCC[C@H]2N)C4=O)CC(O)C1O` (stereo not given in full), for which the growth in the experiment with NCI-H23 lung is 13.2%; with NCI-H226 lung, 17.4%; in the experiment on NCI-H322M lung, 25.4%; with HOP-62 NSCLC, 5.12% (active); in the experiment on NCI-H460 lung, -62% (active); in the experiment with HOP-92 NSCLC it was 72%. For the same molecule, the growth in the experiment with NCI-H522 lung was -9.89% (active); in the experiment with A549/ATCC NSCLC, 14.1%; with 786-0 renal it was 32.2%; with COLO 205 colon, 1.5% (active).

As for `CCc1cccc(C)c1NC(=O)c1sc2nc3c(cc2c1N)CCCCC3`, the growth was 45.3% in the experiment on NCI-H23 lung; 50.7% in the experiment on NCI-H226 lung; 41.4% in the experiment on NCI-H322M lung; 36.9% with HOP-62 NSCLC; 13.3% in the experiment on NCI-H460 lung; 72.2% in the experiment with HOP-92 NSCLC. For the same molecule, the growth is -9.98% (active) with NCI-H522 lung, 32.9% with A549/ATCC NSCLC, 44.8% in the experiment with 786-0 renal and 7.73% (active) in the experiment with COLO 205 colon.

Turning to `Cc1nccc2c3ccc(OCc4cn(-c5ccc(Br)cc5)nn4)cc3n(CCCc3ccccc3)c12`, the growth was 51.2% in the experiment with NCI-H23 lung; 91% in the experiment with NCI-H226 lung; 91.1% in the experiment with NCI-H322M lung; 110% in the experiment with HOP-62 NSCLC; 33.4% with NCI-H460 lung; 99.7% in the experiment on HOP-92 NSCLC. In addition, the growth with NCI-H522 lung was 84.9%; in the experiment with A549/ATCC NSCLC it was 12.2%; with 786-0 renal, -71.4% (active); in the experiment on COLO 205 colon, 40.7%.
